From paper PMC4336329 (PLoS ONE, 2015)
Screen size: about 310,000 compounds; about 14,000 (4.5%) showed an effect of 50% or more. Effects have a minus sign here. The entries come from a sample that favours strong results as a whole.

target: human ether-à-go-go-related gene (hERG) potassium channel (human, UniProt Q12809); assay: primary screen, population patch clamp on CHO cells stably expressing hERG; higher = less effect of the substance
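Note: peak tail current of the secondary pulse compared with the same well before compound.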

Sequence of human ether-à-go-go-related gene (hERG) potassium channel (Q12809 whole entry, looked up): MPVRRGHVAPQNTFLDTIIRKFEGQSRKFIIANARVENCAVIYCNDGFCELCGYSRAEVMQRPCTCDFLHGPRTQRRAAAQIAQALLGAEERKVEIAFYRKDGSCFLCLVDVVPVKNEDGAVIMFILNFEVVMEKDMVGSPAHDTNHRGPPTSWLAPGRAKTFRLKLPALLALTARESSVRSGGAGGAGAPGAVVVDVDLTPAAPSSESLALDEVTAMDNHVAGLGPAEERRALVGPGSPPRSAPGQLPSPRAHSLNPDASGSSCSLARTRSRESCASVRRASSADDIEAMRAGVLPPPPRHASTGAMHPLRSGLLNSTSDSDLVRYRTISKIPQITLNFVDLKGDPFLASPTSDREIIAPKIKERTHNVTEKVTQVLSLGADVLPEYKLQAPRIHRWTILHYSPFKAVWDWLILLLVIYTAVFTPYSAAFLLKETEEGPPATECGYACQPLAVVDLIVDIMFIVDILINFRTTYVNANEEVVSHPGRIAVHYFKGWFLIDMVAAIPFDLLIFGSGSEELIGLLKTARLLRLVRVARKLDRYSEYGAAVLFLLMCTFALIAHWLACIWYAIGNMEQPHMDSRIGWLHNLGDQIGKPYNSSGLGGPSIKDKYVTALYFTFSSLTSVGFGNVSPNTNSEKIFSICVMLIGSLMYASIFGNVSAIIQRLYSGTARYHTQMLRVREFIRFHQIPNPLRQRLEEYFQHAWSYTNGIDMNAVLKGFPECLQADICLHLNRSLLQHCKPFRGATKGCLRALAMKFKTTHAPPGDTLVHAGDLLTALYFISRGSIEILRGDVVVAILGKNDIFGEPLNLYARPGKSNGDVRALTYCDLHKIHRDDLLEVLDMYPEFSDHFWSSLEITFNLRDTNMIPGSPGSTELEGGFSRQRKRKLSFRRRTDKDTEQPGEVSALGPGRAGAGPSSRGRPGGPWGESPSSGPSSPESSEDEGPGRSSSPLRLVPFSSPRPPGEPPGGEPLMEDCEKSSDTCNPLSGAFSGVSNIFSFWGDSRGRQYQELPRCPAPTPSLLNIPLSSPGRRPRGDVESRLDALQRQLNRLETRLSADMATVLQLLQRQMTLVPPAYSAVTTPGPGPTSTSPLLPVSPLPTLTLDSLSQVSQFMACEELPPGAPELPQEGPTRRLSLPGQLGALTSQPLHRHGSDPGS

Compound | hERG current change (%, negative = inhibition) at 10uM [%]
COc1ccc(-c2cc(-c3ccc(OC)cc3)c(C#N)c(SC)n2)cc1 | 5.38
COc1ccc(CN(C(=O)c2ccc(CN3CCOCC3)o2)C(C(=O)NCC2CCCO2)c2ccc(F)cc2)cc1 (stereo not drawn) | -4.38
COc1ccc(CN(C(=O)c2cnccn2)C(C(=O)NC(C)(C)C)c2cc(OC)c(OC)c(OC)c2)cc1 (stereo not drawn) | 1.58
Cn1ncc(Br)c1C(=O)NC1CCCC1 | 24.1
COc1cc(CN(C)CC2CCCN(CCc3ccc(F)cc3)C2)c(Cl)cc1O (stereo not drawn) | -30
CCCNC(=O)c1cccc(S(=O)(=O)N2CC3(C)CC2CC(C)(C)C3)c1 (stereo not drawn) | -57.6
COc1cc(OC)c2nc(C)c3c(c2c1)N(c1ccc(O)cc1)CC3 | -72.1
O=C(CSc1ccc(-c2ccco2)nn1)c1ccc(F)cc1 | -25.8
CCn1c(SCC(=O)c2ccc(OC)cc2)nnc1C1CC1 | 6.73
CCc1ccc(C(=O)NC(=S)NCc2cccnc2)cc1 | -40.7
COc1ccc(OC)c(NC(=O)c2nc(-c3ccccc3)oc2C)c1 | -6.31
C/C(=N\NC(=O)c1cccc(S(=O)(=O)N2CCOCC2)c1)c1ccc(O)cc1 | 11.4
O=c1c2ccccc2nnn1CSc1nc2ccccc2c(=O)n1Cc1ccco1 | -6.44
COc1ccc(N2CC(C(=O)N3CCN(Cc4ccc5c(c4)OCO5)CC3)CC2=O)cc1 (stereo not drawn) | -19
CCC(C)N1C(=O)N(C)C2NC(=O)NC21 (stereo not drawn) | -2.9
O=C(NC(=S)Nc1ccccc1N1CCOCC1)c1cccc([N+](=O)[O-])c1 | 17.6
CC(Cc1ccc(Cl)cc1)N1CCC(n2nccc2NC(=O)C2CCCC2)CC1 (stereo not drawn) | -76.3
C[n+]1ccccc1COc1ccc(C(C)(C)C)cc1.Cc1ccc(S(=O)(=O)[O-])cc1 | 2.84
Cn1c(=O)[nH]c(=O)c2c1nc(SCCO)n2CCCc1ccccc1 | -4.68
CCOc1ccc(N2CC(C(=O)N3CCN(c4ccccn4)CC3)CC2=O)cc1 (stereo not drawn) | -59
CC(C)CN(CC(C)C)CC(O)CN(c1ccccc1)S(=O)(=O)c1ccccc1[N+](=O)[O-] (stereo not drawn) | -51.5
CC(/C=N/NC(=O)c1ccncc1)=C\c1ccccc1 | 9.78
Cc1cc(C)c2c(C)c(C(=O)Nc3c(C)n(C)n(-c4ccccc4)c3=O)oc2c1 | -16.7
COc1cccc2sc(N(CCCN(C)C)C(=O)C(c3ccccc3)c3ccccc3)nc12.Cl | -72.7
